Test results published in paper PMC12280212.

Tests used:
Actin, cytoplasmic 1 = Actin, cytoplasmic 1 (UniProt P60709); experiment: cross-linking mass spectrometry
Histone H2B type 1-N = Histone H2B type 1-N (UniProt Q99877); experiment: cross-linking mass spectrometry
Alpha-enolase = Alpha-enolase (UniProt P06733); experiment: cross-linking mass spectrometry
[1] = target: Heat shock cognate 71 kDa protein (UniProt P11142); experiment: cross-linking mass spectrometry
[2] = target: Heterogeneous nuclear ribonucleoprotein U (UniProt Q00839); experiment: cross-linking mass spectrometry
Chain of Heterogeneous nuclear ribonucleoprotein U (Q00839 whole entry): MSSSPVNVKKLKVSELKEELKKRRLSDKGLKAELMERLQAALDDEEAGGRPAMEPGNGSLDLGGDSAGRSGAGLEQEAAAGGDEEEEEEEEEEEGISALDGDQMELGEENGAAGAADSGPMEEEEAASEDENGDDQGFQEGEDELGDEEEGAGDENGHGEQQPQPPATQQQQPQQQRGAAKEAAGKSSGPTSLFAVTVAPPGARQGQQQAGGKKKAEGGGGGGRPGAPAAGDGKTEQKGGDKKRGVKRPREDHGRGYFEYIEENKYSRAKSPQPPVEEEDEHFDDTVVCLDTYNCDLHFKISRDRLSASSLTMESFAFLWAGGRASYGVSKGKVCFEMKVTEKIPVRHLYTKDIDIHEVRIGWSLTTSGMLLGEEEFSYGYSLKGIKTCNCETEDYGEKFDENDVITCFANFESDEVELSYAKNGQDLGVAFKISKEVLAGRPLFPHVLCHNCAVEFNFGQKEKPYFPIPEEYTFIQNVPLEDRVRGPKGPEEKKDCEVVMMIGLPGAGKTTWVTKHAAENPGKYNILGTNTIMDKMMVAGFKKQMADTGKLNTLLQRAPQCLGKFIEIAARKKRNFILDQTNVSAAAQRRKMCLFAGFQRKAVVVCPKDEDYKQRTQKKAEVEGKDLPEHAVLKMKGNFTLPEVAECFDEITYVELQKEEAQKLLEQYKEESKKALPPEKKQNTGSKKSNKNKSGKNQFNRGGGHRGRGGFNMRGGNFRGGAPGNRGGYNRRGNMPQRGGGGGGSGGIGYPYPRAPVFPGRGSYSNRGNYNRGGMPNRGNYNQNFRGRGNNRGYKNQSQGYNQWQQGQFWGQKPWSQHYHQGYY

[3] = target: Protein disulfide-isomerase A6 (UniProt Q15084); experiment: cross-link between two proteins; cross-linking mass spectrometry
Chain of Protein disulfide-isomerase A6 (Q15084 whole entry): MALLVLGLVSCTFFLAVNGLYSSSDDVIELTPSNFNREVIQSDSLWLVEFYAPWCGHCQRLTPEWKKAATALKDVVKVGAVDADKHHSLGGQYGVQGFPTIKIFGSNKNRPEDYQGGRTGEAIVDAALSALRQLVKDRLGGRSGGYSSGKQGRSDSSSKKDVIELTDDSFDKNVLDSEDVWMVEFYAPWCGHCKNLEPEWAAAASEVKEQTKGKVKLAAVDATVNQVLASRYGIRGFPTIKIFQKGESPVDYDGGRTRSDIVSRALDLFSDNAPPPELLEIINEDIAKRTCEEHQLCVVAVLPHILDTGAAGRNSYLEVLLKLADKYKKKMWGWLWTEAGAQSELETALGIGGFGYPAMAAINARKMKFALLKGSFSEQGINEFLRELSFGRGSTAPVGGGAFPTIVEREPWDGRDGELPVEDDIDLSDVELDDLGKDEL

[4] = target: Voltage-gated monoatomic cation channel TMEM109 (UniProt Q9BVC6); experiment: as above
Chain of Voltage-gated monoatomic cation channel TMEM109 (Q9BVC6 whole entry): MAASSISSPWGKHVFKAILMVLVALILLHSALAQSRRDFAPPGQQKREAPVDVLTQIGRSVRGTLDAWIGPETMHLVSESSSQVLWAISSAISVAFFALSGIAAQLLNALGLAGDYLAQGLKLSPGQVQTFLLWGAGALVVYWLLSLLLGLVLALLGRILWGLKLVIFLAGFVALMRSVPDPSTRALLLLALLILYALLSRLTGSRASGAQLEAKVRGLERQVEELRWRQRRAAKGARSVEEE

CD44 antigen = CD44 antigen (UniProt P16070); experiment: cross-link between two proteins; affinity purification or IP with mass spectrometry; cross-linking mass spectrometry

Chain of Protein disulfide-isomerase, P07237 (P07237 whole entry): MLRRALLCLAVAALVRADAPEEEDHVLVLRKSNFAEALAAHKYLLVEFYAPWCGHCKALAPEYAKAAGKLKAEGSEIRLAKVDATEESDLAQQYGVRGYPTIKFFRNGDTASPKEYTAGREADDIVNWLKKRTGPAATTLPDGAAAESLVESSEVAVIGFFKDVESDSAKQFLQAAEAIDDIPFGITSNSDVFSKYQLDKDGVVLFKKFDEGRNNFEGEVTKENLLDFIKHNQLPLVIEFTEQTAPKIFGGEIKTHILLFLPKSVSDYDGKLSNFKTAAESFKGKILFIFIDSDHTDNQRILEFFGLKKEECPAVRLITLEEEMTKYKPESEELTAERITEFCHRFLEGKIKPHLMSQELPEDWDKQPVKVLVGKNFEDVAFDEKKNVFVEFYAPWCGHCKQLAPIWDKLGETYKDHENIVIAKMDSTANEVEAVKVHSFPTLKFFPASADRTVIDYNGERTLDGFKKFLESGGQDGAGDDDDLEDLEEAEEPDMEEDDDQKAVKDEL
Chain of Alpha-enolase (P06733 whole entry): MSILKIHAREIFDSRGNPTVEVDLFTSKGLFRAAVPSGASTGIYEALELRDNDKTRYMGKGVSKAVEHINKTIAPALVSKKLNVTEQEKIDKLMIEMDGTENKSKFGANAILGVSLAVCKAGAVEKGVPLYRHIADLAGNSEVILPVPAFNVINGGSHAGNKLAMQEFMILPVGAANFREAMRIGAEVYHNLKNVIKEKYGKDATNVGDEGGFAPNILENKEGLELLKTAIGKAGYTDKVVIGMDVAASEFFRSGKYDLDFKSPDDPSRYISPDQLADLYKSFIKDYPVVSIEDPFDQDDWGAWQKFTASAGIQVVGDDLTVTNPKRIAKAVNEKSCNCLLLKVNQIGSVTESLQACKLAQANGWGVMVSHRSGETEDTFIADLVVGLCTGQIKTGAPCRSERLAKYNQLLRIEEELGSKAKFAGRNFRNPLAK
Chain of Glyceraldehyde-3-phosphate dehydrogenase, P04406 (P04406 whole entry): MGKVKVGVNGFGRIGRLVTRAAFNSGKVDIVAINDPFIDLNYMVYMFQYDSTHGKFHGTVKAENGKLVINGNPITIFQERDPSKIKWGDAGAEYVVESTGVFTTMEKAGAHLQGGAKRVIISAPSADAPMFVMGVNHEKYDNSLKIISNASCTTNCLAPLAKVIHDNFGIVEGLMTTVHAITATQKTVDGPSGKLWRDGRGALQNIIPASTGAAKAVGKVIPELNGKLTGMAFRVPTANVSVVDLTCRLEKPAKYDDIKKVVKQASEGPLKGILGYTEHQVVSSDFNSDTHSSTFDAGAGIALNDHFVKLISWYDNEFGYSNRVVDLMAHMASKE

High mobility group protein B1, P09429
listed as a hit (Actin, cytoplasmic 1): yes | listed as a hit (Histone H2B type 1-N): yes

Glyceraldehyde-3-phosphate dehydrogenase, P04406
listed as a hit (Alpha-enolase): yes

Tubulin beta chain, P07437
listed as a hit [1]: yes

Heterogeneous nuclear ribonucleoprotein A1, P09651
listed as a hit [2]: yes

Protein disulfide-isomerase, P07237
listed as a hit [3]: yes

Transmembrane protein 43, Q9BTV4
listed as a hit [4]: yes

Annexin A6, P08133
listed as a hit (CD44 antigen): yes
